Screening data (PubChem)
In the library only some 4.4% were active in any assay of this set; here they are far more common.
PfHsp90 yeast 2: growth inhibition of PfHsp90-expressing yeast, primary screen, antimalarial PfHsp90 inhibitor project, S. cerevisiae, BacTiter-Glo luminescence, single point, set 2; BacTiter-Glo ATP, 48 h; yeast lacking PDR1 and PDR3 efflux regulators; inhibition, % at 9.4 µM; 0.32% of 310,000 active; AID 504621, 2011;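 active means every replicate shows inhibition above about 80%, whatever the replicate mean, limit read from the data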;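 further: 0% = DMSO neutral controls and 100% = 20 µM radicicol positive controls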
TIM10 inh: growth inhibitors of isogenic TIM10 control yeast, primary screen, counter-screen for tim10-1 yeast inhibitor project, luminescence, uHTS | 1.4% of 330,000 active | S. cerevisiae TIM10 strain growth, BacTiter-Glo luminescence, 24 h | inhibition, % at 10 µM;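 active means inhibition of 40% or more at the single tested concentration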;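 further: wild-type TIM10 isogenic control strain grown at permissive 25 °C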
tim10-1 inh: growth inhibitors of tim10-1 mutant yeast, primary screen, luminescence, uHTS; S. cerevisiae tim10-1 ts strain growth, BacTiter-Glo, 24 h; inhibition, % at 20 µM; 2.2% of 330,000 active; AID 463190, 2010;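 active means inhibition of at least 40%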;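 further: mutant grown at 25 °C; 0% = DMSO wells with yeast and 100% = wells holding no yeast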
SKKanGAS inh: S. pyogenes SKKanGAS growth inhibitors in kanamycin, primary screen, streptokinase expression inhibitor project, SKKanGAS strain, BacTiter-Glo luminescence; 6 h; inhibition, % at 7.5 µM; 1.3% of 300,000 active;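 active means mean replicate score, as percent of positive control median, at least 50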;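 further: strain carries kanamycin resistance gene driven by streptokinase promoter and grows in 40 µg/ml kanamycin; loss of luminescence reflects streptokinase promoter inhibition or plain growth inhibition; 0% = median of DMSO wells and 100% = positive control at its reference dose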
tim23-1 inh: growth inhibitors of tim23-1 mutant yeast, primary screen, luminescence, uHTS. S. cerevisiae tim23-1 growth, BacTiter-Glo luminescence, 24 h. inhibition, % at 20 µM. 1.3% of 330,000 active. AID 463212, 2010;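 active means growth inhibition of the mutant yeast at or above 50%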;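 further: temperature-sensitive mutant grown at 25 °C; plate controls were DMSO-treated mutant yeast for no effect and medium wells lacking yeast for full effect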
tim10-1 conf: growth inhibitors of tim10-1 mutant yeast, confirmation, single concentration, luminescence, S. cerevisiae. 56% of 7,400 active. shares compounds with tim10-1 inh. S. cerevisiae tim10-1 ts strain growth, BacTiter-Glo, 24 h. inhibition, % at 20 µM. AID 463213, 2010;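 active means inhibition of yeast growth at or above a set limit in either of two repeat tests at 20 µM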;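 further: tim10-1 mutant grown at permissive 25 °C to find synthetic lethal compounds; 0% = DMSO yeast wells and 100% = medium wells without yeast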
tim10 confirm: growth inhibitors of wild-type TIM10 yeast, confirmation, counter-screen for tim10-1 synthetic lethality project, single concentration, luminescence, S. cerevisiae; inhibition, % at 10 µM; shares compounds with TIM10 inh; 63% of 4,600 active; S. cerevisiae tim10 strain growth, BacTiter-Glo luminescence, 24 h;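 active means inhibition of yeast growth at or above a set limit in either of two replicates at 10 µM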;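 further: this counterscreen used the strain with wild-type TIM10; 0% = yeast with DMSO and 100% = medium wells lacking yeast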
tim23-1 conf: tim23-1 mutant yeast growth inhibitors, confirmation, luminescence, single concentration; shares compounds with tim23-1 inh; S. cerevisiae tim23-1 growth, BacTiter-Glo luminescence, 24 h; inhibition, % at 20 µM; 83% of 4,400 active;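 active means inhibition above about 39% in either of two replicate wells at 20 µM, limit read from the data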;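 further: temperature-sensitive tim23-1 mutant grown at 25 °C; 0% = DMSO wells with yeast and 100% = medium wells without yeast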
The depositor's hits bear a star; ? = inconclusive; nt = not tested or not shown.

SMILES	PfHsp90 yeast 2	TIM10 inh	tim10-1 inh	SKKanGAS inh	tim23-1 inh	tim10-1 conf	tim23-1 conf	others
CSC1=NCCN1C(=O)Cc1ccc(-c2ccccc2)cc1	-133.9	59.1*	61.3*	2.1	73.1*	68.5*	35.4	tim10 confirm=67.2*
Cc1ccc(C(C)C)cc1NC(=O)Nc1ccc([N+](=O)[O-])cc1	31.6	68.5*	75.7*	87.9*	74.7*	79.3*	83.0*	tim10 confirm=67.2*
Clc1ccc(N=c2ssnc2Cl)cc1	103.8*	35.2	54.2*	-6.1	63.3*	65.6*	88.3*
Cc1ccc(S(=O)(=O)N2CCCCC2)cc1NC(=O)CNC(C)c1ccc(Cl)c(Cl)c1 (stereo not drawn)	1.3	18.9	34.3	nt	19.4	nt	nt
Cc1cc(C)c(O)c(NC(=S)NC(=O)Cc2ccccc2)c1	-6.8	30.5	28.2	0.4	45.9	nt	nt
O=C(N/N=C/c1ccc(F)cc1)c1ccccc1	4.6	-10.7	-16.6	?	-7.2	nt	nt
Cc1ccccc1/C(N)=N/OC(=O)/C=C/c1ccccc1	-2.0	76.3*	75.9*	-9.6	72.7*	51.5*	56.2*	tim10 confirm=68.0*
COc1cc(OC)cc(C(=O)O/N=C(\N)c2cccc(C)c2)c1	-20.1	78.8*	52.8*	17.8	85.7*	39.7*	82.8*	tim10 confirm=84.8*
N#CCCN(C(=O)COC(=O)CCN=C1NS(=O)(=O)c2ccccc21)c1ccc(F)cc1	3.6	-2.3	-11.9	-10.4	-11.6	nt	nt
COc1ccccc1N/C(=N/S(=O)(=O)c1ccc(C)cc1)c1ccccc1	3.0	28.0	31.0	-1.6	26.5	nt	nt
CCN1N=C(c2ccccc2)Cn2c1nc1ccccc12	-77.5	27.6	42.5*	-6.0	51.9*	44.2*	46.0*
CC(=O)c1sc(-c2ccc(Cl)cc2)cc1N	-33.4	30.7	50.2*	-10.2	59.5*	9.2	44.8*
COc1cc(/C=C/C(=O)OCC(=O)N2c3ccccc3NC(=O)C2(C)C)cc(OC)c1OC	nt	2.8	6.2	nt	10.5	nt	nt
COc1ccc(CN(C)CC(=O)Nc2cccc(S(=O)(=O)N3CCCC3)c2)cc1F	-10.3	11.6	20.7	nt	9.7	nt	nt
O=C(O)c1cc(-c2ccccc2)c(N2CCOCC2)s1	16.8	5.7	2.9	8.1	3.9	nt	nt
COc1ccc(S(=O)(=O)N2CCN(C(=O)c3cnc(C)cn3)CC2)cc1	13.6	-12.8	-11.0	-0.7	-7.3	nt	nt
COc1ccc(/C=C2\CCc3ccccc3C2=O)cc1OC	-20.0	19.1	32.9	5.6	37.8	nt	nt
CC1CC(C)CN(c2ncc3c(n2)CC(c2ccc(Cl)cc2)CC3=O)C1 (stereo not drawn)	28.2	25.4	30.8	12.2	25.1	nt	nt
O=C(CC1C[C@H](C(=O)N2CCOCC2)[C@@]2(CCC3CCCC3)c3[nH]c4ccccc4c3CCN2C1=O)NCc1cccc(C(F)(F)F)c1 (stereo partly drawn)	-16.4	nt	nt	nt	nt	nt	nt
c1ccc(-c2cccc(-c3ccccn3)n2)nc1	145.9*	37.8	60.1*	-1.4	57.5*	43.0*	57.3*
CC1=NN(c2ccccc2)C(=O)/C1=C\c1ccc(Br)s1	20.2	39.0	42.0*	-20.3	56.7*	39.2*	66.7*
O=C(/C(=C/c1ccc(Cl)cc1)c1nc2ccccc2[nH]1)c1ccccc1	98.0*	51.4*	42.3*	31.7	51.0*	37.5*	57.5*	tim10 confirm=35.2*
O=C(Nc1nccs1)c1cc(-c2ccccc2)nn1-c1ccccc1	-8.2	-4.2	4.9	0.5	14.2	nt	nt
COc1ccc(N=c2ssnc2Cl)cc1	-57.8	17.6	52.7*	6.4	60.9*	34.7*	80.3*
Cc1c(C(=O)N2CCN(c3ccccc3F)CC2)sc2nc(-c3ccccc3)cn12	8.8	54.0*	54.3*	21.5	53.5*	53.5*	75.3*	tim10 confirm=51.0*
